An excerpt weighted towards active compounds, which were near 3.5% of everything screened.
GPR151 activ: human GPR151 activation | PathHunter beta-arrestin GPR151 cells, luminescence | 650,000 compounds, 1% hits | Q8TDV0 | activation, % at 11.2 µM | AID 1508602; in the data active means activation above about 4.9%;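 further: 0% = median of compound wells and 100% = cells with positive control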
Target sequence (Q8TDV0 whole entry, looked up): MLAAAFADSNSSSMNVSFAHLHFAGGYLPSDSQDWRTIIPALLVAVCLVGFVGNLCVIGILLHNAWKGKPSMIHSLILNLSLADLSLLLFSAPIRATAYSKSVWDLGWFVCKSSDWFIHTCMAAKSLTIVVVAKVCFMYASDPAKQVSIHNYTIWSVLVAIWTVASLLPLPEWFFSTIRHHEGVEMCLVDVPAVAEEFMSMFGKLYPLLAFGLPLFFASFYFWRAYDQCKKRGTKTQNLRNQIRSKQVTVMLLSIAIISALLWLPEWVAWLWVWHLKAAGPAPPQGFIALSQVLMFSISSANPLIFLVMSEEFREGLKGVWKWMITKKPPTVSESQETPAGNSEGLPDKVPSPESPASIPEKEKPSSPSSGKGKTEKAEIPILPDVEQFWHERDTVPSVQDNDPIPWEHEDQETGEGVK
TEAD-YAP inh: TEAD-YAP interaction inhibition | AID 1259422 | 640,000 compounds, 1.4% hits | HEK-TIYL cells, TEAD-Gal4/YAP UAS-luciferase luminescence | inhibition, % at 9.12 µM; in the data active means inhibition above about 32%;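 further: 0% = median of test compound wells and 100% = reference inhibitor wells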
FBW7 activator: human FBW7 E3 ligase activation, primary screen | Q969H0 | AlphaScreen FBW7–phospho-cyclin E peptide binding, activator screen | normalized activity (activation), % at 26.1 µM | 650,000 compounds, 0.13% hits | AID 1259310; in the data active means normalized activity above about 1.9%;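 further: purified mutant Fbw7 with reduced substrate affinity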
MITF inh: inhibitors of human MITF; 650,000 compounds, 0.91% hits; O75030; inhibition, % at 2.6 µM; AID 1259374; AlphaScreen MITF homodimerization, bead proximity signal; in the data active means inhibition above about 50%;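 further: 0% = vehicle wells with protein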
Starred values were filed as active, the others as inactive.

`CCN1CCN(C(c2ccccc2)c2nnnn2C2CCCCC2)CC1` (configuration not stated) gave GPR151 activ 1, TEAD-YAP inh 39*, FBW7 activator 0 and MITF inh -5.
`CC(=O)NC1CCN(C(=O)Nc2ccccc2)CC1` gave GPR151 activ 4, TEAD-YAP inh 7, FBW7 activator 2.1* and MITF inh 15.
COc1ccc(-c2nc(C(N)=O)c3[nH]c(=O)n(-c4cccc(C)c4)c3n2)cc1O was read as GPR151 activ -1, TEAD-YAP inh 64*, FBW7 activator 0 and MITF inh 11.
For CN1C(=O)N(C)C2C1NNC(=S)N2C (configuration not stated) the results were GPR151 activ -1, TEAD-YAP inh 61*, FBW7 activator 0 and MITF inh 11.
CCCC(=O)Nc1nnc(-c2ccc(Cl)s2)o1 was read as GPR151 activ 1, TEAD-YAP inh -21, FBW7 activator 0 and MITF inh -6.
`Cn1c(Nc2nc(Nc3ccc(N4CCOCC4)cc3)c3ncn(-c4ccccc4)c3n2)nc2ccccc21` gave GPR151 activ -2, TEAD-YAP inh 33*, FBW7 activator 0 and MITF inh 2.
For COc1ccccc1NC(=O)N1CCC(Oc2ccc(-c3ccc(N(C)C)nc3)cc2)CC1 the results were GPR151 activ -1, TEAD-YAP inh 35*, FBW7 activator 0 and MITF inh 14.
For COC(=O)c1cc(S(=O)(=O)N2CC=C(c3ccccc3)CC2)cn1C the results were GPR151 activ 0, TEAD-YAP inh 0, FBW7 activator 0 and MITF inh 7.
`CC(=O)NCCNCc1c(C(=O)N2CCc3ccccc3C2)nc2ccc(Cl)cn12` gave GPR151 activ 1, TEAD-YAP inh -5, FBW7 activator 0 and MITF inh -4.
Screening Cn1c(=O)c2[nH]c(SC(C(=O)c3ccccc3)c3ccccc3)nc2n(C)c1=O (configuration not stated) returned GPR151 activ -1, TEAD-YAP inh 4, FBW7 activator 0 and MITF inh -10.
For Cc1nn(C)c(C)c1-c1cc(Nc2ccc(Oc3ccccc3)cc2)nc(N)n1 the results were GPR151 activ -1, TEAD-YAP inh 54*, FBW7 activator 0 and MITF inh 40.
For CCCNc1nc(Nc2ccc3ncccc3c2)nc2c1ncn2-c1ccccc1 the results were GPR151 activ 2, TEAD-YAP inh 34*, FBW7 activator 0 and MITF inh 5.
For Cc1ccc(Nc2nc(N)c3ccccc3n2)cc1 the results were GPR151 activ -5, TEAD-YAP inh 90*, FBW7 activator 0 and MITF inh -3.
O=C(NC1CC1)C1CCN(C(=O)Nc2ccccc2)CC1 was read as GPR151 activ -1, TEAD-YAP inh -55, FBW7 activator 0 and MITF inh -1.
For Oc1ccc(-c2cnn3c(N4CCC(O)CC4)ccnc23)cc1 the results were GPR151 activ -1, TEAD-YAP inh 52*, FBW7 activator 0 and MITF inh 6.
`COc1ccc(CCNC(=O)c2csc(-c3cccs3)n2)cc1` gave GPR151 activ 0, TEAD-YAP inh -3, FBW7 activator 1 and MITF inh 18.
Screening CC(C(=O)Nc1ccccn1)N1Cc2ccccc2C1=O (configuration not stated) returned GPR151 activ 0, TEAD-YAP inh 48*, FBW7 activator 0 and MITF inh -5.
COc1ccc(OC)c(C2C=C(c3ccc(Cl)cc3)Nc3ncnn32)c1 (configuration not stated) was read as GPR151 activ 0, TEAD-YAP inh 4, FBW7 activator 0 and MITF inh 15.
For CN(C)c1ccc(C(=O)Nc2ccccc2F)cc1 the results were GPR151 activ -9, TEAD-YAP inh 74*, FBW7 activator 0 and MITF inh -4.
`CC(C)(C)c1csc(N/N=C\c2ccccc2)n1` gave GPR151 activ 0, TEAD-YAP inh -85, FBW7 activator 0 and MITF inh -1.
COc1cccc(/C=C2\SC(=S)N(CCCCCC(=O)O)C2=O)c1 was read as GPR151 activ -1, TEAD-YAP inh 66*, FBW7 activator 0 and MITF inh 13.
`COc1cccc(C2=CC(c3cc(OC)c(OC)c(OC)c3)n3nnnc3N2)c1` (configuration not stated) gave GPR151 activ -1, TEAD-YAP inh 57*, FBW7 activator 0 and MITF inh 7.
`CC(=O)Nc1ccc(Oc2nnc(-c3ccc(C)cc3)c3ccccc23)cc1` gave GPR151 activ 0, TEAD-YAP inh -2, FBW7 activator 0 and MITF inh 5.
`COc1ccc(OCCOc2cccc(C=C3C(=O)NC(=S)NC3=O)c2)cc1` gave GPR151 activ 1, TEAD-YAP inh -32, FBW7 activator 1 and MITF inh 16.
`Cc1ccc(-c2cnn3c(N4CCC(O)CC4)ccnc23)cc1C` gave GPR151 activ 0, TEAD-YAP inh -83, FBW7 activator 0 and MITF inh 2.
For O=C1CC(NC2CCCC2)C(=O)N1c1ccc(Cl)cc1 (configuration not stated) the results were GPR151 activ 1, TEAD-YAP inh 0, FBW7 activator 0 and MITF inh -22.
For Cc1cccc(NC(=O)COc2ccc(S(=O)(=O)NC3CCCCC3)cc2)c1 the results were GPR151 activ 1, TEAD-YAP inh 4, FBW7 activator 0 and MITF inh -2.
Screening COc1cccc(/C=C2\CN(C)C/C(=C\c3cccc(OC)c3OC)C2=O)c1OC returned GPR151 activ 0, TEAD-YAP inh 33*, FBW7 activator 0 and MITF inh 17.
Screening O=C(N/N=C/c1ccc(Cl)cc1)c1n[nH]c2c1CCCC2 returned GPR151 activ 0, TEAD-YAP inh 19, FBW7 activator 0 and MITF inh 17.
COc1ccc(NC(=O)CN(C)S(=O)(=O)c2cccc3cnccc23)cc1OC was read as GPR151 activ 0, TEAD-YAP inh 42*, FBW7 activator 0 and MITF inh 27.
Screening Cc1cc(/C=C2/C(=O)NC(=S)N(Cc3ccco3)C2=O)c(C)n1C returned GPR151 activ 0, TEAD-YAP inh 0, FBW7 activator -1 and MITF inh 77*.
Screening CC(=O)Nc1cccc(NC(=O)c2ccc(=O)n(Cc3ccccc3)c2)c1 returned GPR151 activ 1, TEAD-YAP inh 8, FBW7 activator 1 and MITF inh 10.
For COc1cccc(/C=N\N=c2\sc3ccccc3n2C)c1OC the results were GPR151 activ 0, TEAD-YAP inh -47, FBW7 activator 0 and MITF inh 19.
Screening c1ccc2c(Nc3nc(Nc4ccc(N5CCOCC5)cc4)c4ncn(-c5ccsc5)c4n3)nccc2c1 returned GPR151 activ -1, TEAD-YAP inh 73*, FBW7 activator 0 and MITF inh 16.
Screening CC(C)NC(=O)c1cccc2nc3ccccc3nc12 returned GPR151 activ 1, TEAD-YAP inh 13, FBW7 activator 0 and MITF inh 9.

Assay outcomes (PubChem BioAssay)
